Results as given in paper PMC7862700, “An all-to-all approach to the identification of sequence-specific readers for epigenetic DNA modifications on cytosine”.

Assays:
Test in all cases: DAPPL (digital affinity profiling via proximity ligation, sequencing); 10 mM Tris-HCl pH 7.5, 50 mM NaCl, 1 mM DTT, 4% glycerol, room temperature, 30 min; GST-TFs on glutathione beads, 16-mer random dsDNA library, 0.1% formaldehyde crosslink after washing; high values mean tight binding
FEV = target: T1, FEV (Homo sapiens, UniProt Q99581 1-238); details: protein: recombinant; tags: N-terminal GST; dsDNA, one strand shown
T1 sequence: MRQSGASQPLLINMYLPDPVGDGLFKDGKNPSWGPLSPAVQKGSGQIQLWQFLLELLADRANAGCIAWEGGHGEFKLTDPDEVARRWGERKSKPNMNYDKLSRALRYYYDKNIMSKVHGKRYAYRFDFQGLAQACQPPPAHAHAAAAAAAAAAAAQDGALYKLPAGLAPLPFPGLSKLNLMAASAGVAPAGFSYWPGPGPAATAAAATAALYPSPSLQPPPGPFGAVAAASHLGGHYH
Method in brief: (§1)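 Yeast served to express human transcription factors as GST fusions, which were then captured on glutathione beads and labelled with DNA barcodes. Pooled with a tag-only sample, they were incubated with 200 nmole of a 16-mer random double-stranded DNA library for 30 min at room temperature in Tris/NaCl/DTT/glycerol buffer, washed, crosslinked with 0.1% formaldehyde, ligated by proximity, amplified by PCR and sequenced. Dividing each hexamer's read frequency for a factor by its frequency for the tag-only sample gives the binding signal.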

ETV5 = ETV5 (Homo sapiens, UniProt P41161 1-510); details: protein: recombinant; tags: N-terminal GST; dsDNA, one strand shown
Method in brief: as §1

HSF1 = HSF1 (Homo sapiens, UniProt Q00613 1-529); details: protein: recombinant; tags: N-terminal GST; chain copies: 3; dsDNA, one strand shown
Method in brief: as §1

SPIC = target: T2, SPIC (Homo sapiens, UniProt Q8N5J4 1-248); details: protein: recombinant; tags: N-terminal GST; dsDNA, one strand shown
T2 sequence: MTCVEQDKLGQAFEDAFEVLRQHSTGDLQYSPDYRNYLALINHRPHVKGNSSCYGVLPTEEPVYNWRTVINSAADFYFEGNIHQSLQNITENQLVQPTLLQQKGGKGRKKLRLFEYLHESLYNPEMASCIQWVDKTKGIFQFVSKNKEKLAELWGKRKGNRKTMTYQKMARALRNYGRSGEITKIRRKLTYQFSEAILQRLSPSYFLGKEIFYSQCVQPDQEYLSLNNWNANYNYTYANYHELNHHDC
Method in brief: as §1

ELF4 = ELF4 (Homo sapiens, UniProt Q99607 1-663); details: protein: recombinant; tags: N-terminal GST; dsDNA, one strand shown
Method in brief: as §1

ELK4 = target: T3, ELK4 (Homo sapiens, UniProt P28324-2 1-405); details: protein: recombinant; tags: N-terminal GST; dsDNA, one strand shown
T3 sequence: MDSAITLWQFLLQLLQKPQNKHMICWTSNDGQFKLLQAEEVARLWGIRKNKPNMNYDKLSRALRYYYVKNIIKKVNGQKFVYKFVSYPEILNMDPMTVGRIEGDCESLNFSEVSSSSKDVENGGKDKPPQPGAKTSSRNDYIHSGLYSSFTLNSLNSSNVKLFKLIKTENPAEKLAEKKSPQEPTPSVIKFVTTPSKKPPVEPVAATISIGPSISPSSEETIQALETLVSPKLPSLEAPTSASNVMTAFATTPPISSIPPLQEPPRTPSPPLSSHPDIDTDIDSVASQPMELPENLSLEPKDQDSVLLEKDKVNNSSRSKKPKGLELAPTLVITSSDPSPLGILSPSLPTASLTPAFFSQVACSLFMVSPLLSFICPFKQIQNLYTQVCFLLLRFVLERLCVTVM
Method in brief: as §1

ETV2 = target: T4, ETV2 (Homo sapiens, UniProt O00321 1-342); details: protein: recombinant; tags: N-terminal GST; dsDNA, one strand shown
T4 sequence: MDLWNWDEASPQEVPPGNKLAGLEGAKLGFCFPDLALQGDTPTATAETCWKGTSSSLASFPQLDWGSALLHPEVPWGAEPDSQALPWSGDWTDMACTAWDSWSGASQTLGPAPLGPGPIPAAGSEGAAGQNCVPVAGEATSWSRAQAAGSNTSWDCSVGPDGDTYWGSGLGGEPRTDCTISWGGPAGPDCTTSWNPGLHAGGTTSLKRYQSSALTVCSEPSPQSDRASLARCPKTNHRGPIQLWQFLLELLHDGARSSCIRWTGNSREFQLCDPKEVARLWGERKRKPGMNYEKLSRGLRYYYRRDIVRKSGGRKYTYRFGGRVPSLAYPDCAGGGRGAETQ
Method in brief: as §1

CRX = CRX (Homo sapiens, UniProt O43186 1-299); details: protein: recombinant; tags: N-terminal GST; dsDNA, one strand shown
Method in brief: as §1

ETV1 = ETV1 (Homo sapiens, UniProt P50549 1-477); details: protein: recombinant; tags: N-terminal GST; dsDNA, one strand shown
Method in brief: as §1

ERF = target: T5, ERF (Homo sapiens, UniProt P50548 1-548); details: protein: recombinant; tags: N-terminal GST; dsDNA, one strand shown
T5 sequence: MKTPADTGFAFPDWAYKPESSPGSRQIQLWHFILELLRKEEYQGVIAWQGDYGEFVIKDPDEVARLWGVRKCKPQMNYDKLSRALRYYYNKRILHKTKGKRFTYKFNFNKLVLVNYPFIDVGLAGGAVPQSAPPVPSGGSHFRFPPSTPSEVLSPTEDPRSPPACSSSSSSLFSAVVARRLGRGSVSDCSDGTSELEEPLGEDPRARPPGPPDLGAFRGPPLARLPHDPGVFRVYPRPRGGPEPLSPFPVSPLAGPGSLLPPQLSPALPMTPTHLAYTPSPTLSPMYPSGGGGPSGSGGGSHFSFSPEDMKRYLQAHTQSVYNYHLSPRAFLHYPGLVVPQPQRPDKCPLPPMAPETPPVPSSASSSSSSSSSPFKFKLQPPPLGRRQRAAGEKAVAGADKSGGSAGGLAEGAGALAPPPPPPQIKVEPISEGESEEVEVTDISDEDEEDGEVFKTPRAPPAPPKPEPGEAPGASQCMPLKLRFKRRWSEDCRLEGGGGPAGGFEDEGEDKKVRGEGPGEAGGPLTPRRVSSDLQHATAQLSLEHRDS
Method in brief: as §1

ETV3L = target: T6, ETV3L (Homo sapiens, UniProt Q6ZN32 1-361); details: protein: recombinant; tags: N-terminal GST; dsDNA, one strand shown
T6 sequence: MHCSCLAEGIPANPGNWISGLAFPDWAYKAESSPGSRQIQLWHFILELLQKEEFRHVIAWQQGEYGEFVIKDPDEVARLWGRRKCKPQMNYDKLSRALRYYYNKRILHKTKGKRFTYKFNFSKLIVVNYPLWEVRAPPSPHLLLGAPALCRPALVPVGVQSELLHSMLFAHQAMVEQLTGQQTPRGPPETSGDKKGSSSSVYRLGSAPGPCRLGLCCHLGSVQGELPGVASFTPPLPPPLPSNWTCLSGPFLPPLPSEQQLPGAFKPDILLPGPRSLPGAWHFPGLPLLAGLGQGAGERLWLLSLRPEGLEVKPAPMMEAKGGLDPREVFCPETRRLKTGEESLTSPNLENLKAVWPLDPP
Method in brief: as §1

ETS2 = target: T7, ETS2 (Homo sapiens, UniProt P15036 1-469); details: protein: recombinant; tags: N-terminal GST; dsDNA, one strand shown
T7 sequence: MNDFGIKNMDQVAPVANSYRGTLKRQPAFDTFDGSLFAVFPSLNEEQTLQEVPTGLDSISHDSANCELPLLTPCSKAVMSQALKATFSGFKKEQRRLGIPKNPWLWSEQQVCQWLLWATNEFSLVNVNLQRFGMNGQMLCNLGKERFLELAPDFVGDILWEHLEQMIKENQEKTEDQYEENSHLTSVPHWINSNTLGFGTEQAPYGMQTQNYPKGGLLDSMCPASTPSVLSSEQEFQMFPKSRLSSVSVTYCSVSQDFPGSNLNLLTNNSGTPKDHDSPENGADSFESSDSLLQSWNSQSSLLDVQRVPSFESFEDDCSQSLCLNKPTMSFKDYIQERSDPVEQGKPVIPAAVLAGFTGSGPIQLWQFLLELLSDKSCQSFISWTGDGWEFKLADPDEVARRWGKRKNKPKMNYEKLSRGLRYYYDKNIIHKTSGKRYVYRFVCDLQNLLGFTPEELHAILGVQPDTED
Method in brief: as §1

SPDEF = target: T8, SPDEF (Homo sapiens, UniProt O95238 1-335); details: protein: recombinant; tags: N-terminal GST; dsDNA, one strand shown
T8 sequence: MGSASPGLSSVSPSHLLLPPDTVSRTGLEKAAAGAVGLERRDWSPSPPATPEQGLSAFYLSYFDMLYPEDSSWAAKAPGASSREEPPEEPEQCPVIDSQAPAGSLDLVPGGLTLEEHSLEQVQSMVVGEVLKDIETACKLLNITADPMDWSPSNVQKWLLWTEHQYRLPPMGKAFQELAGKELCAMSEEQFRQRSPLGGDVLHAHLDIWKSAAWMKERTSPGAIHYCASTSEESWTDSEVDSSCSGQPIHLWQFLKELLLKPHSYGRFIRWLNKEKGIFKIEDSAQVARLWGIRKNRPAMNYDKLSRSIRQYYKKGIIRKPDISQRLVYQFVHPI
Method in brief: as §1

ETV7 = target: T9, ETV7 (Homo sapiens, UniProt Q9Y603 1-341); details: protein: recombinant; tags: N-terminal GST; dsDNA, one strand shown
T9 sequence: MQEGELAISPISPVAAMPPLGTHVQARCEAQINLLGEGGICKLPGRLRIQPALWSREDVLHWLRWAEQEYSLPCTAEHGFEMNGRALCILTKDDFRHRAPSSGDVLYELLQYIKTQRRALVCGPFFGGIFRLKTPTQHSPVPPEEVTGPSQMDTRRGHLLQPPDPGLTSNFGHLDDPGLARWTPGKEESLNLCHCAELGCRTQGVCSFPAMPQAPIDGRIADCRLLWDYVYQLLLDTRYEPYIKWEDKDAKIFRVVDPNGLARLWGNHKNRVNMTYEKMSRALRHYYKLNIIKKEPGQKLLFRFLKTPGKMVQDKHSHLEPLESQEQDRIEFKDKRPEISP
Method in brief: as §1

ELF5 = target: T10, ELF5 (Homo sapiens, UniProt Q9UKW6-2 1-255); details: protein: recombinant; tags: N-terminal GST; dsDNA, one strand shown
T10 sequence: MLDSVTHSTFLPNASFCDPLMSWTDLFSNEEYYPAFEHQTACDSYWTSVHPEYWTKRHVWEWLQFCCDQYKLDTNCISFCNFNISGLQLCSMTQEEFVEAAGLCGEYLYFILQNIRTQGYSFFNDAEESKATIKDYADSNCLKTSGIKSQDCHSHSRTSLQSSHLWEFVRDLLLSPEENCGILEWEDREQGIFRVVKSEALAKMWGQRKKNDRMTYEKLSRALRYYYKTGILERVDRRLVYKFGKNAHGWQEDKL
Method in brief: as §1

ETV3 = target: T11, ETV3 (Homo sapiens, UniProt P41162-2 1-143); details: protein: recombinant; tags: N-terminal GST; dsDNA, one strand shown
T11 sequence: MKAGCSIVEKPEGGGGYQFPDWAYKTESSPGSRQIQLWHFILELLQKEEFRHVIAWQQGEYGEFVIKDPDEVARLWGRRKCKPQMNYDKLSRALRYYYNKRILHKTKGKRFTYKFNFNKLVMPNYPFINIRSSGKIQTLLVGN
Method in brief: as §1

ETV6 = ETV6 (Homo sapiens, UniProt P41212 1-452); details: protein: recombinant; tags: N-terminal GST; dsDNA, one strand shown
Method in brief: as §1

ETV5, sequence (P41161 whole entry): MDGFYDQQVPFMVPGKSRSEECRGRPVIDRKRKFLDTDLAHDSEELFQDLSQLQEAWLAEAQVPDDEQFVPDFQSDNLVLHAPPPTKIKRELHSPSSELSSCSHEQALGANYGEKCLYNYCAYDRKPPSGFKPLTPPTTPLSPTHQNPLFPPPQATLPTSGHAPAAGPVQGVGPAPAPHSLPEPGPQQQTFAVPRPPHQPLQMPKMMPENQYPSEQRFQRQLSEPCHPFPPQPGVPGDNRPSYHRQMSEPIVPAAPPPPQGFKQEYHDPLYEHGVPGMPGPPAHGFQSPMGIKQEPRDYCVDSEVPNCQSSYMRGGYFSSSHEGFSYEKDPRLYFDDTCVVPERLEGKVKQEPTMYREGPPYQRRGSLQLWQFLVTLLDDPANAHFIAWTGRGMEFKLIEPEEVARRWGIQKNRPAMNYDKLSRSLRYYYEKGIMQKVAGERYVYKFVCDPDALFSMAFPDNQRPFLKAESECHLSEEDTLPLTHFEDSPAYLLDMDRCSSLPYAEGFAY
HSF1, sequence (Q00613 whole entry): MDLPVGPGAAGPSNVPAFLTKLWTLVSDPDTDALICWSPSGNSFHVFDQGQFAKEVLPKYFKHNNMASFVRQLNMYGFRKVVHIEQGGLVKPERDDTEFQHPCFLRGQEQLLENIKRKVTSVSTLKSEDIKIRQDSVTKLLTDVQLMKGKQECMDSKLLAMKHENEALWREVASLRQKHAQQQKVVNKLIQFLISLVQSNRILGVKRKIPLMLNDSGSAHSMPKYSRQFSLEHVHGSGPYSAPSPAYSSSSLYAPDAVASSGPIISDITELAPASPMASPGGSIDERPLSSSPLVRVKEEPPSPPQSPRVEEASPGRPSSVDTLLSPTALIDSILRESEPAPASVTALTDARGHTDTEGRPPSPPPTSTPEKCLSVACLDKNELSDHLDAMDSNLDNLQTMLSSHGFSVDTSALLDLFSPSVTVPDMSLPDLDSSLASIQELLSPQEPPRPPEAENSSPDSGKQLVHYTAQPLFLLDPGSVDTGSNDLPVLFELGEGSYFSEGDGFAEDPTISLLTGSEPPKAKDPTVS
ELF4, sequence (Q99607 whole entry): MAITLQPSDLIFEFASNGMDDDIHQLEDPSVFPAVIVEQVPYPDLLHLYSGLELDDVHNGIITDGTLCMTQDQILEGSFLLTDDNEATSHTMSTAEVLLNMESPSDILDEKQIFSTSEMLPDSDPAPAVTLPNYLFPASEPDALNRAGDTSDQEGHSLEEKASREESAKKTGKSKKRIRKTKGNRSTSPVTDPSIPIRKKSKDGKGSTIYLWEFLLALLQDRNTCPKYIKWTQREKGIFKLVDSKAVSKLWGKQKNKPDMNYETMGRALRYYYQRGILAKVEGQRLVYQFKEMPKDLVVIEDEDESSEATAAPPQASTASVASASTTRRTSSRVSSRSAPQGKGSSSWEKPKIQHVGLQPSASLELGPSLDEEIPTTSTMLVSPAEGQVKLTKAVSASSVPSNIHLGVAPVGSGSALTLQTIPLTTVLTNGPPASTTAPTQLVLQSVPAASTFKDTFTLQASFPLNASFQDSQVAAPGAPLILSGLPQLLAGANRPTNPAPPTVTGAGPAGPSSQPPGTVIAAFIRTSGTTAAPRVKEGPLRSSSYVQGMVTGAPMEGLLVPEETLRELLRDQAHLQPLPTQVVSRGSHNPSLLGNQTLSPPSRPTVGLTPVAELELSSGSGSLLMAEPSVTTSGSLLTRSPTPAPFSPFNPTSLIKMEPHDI
ETV1, sequence (P50549 whole entry): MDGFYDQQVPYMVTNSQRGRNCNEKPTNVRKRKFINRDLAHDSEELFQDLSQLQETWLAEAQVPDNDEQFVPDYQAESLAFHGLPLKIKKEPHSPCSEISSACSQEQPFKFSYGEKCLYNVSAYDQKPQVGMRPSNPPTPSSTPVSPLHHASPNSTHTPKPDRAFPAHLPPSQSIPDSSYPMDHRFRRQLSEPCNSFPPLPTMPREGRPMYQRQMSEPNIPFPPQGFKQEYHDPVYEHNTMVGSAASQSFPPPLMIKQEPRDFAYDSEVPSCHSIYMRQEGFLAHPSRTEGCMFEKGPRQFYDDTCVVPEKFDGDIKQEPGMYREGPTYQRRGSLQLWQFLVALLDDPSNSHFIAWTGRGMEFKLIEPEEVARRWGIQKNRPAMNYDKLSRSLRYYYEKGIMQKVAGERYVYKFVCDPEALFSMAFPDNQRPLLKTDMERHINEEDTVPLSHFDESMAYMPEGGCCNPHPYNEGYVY
ETV6, sequence (P41212 whole entry): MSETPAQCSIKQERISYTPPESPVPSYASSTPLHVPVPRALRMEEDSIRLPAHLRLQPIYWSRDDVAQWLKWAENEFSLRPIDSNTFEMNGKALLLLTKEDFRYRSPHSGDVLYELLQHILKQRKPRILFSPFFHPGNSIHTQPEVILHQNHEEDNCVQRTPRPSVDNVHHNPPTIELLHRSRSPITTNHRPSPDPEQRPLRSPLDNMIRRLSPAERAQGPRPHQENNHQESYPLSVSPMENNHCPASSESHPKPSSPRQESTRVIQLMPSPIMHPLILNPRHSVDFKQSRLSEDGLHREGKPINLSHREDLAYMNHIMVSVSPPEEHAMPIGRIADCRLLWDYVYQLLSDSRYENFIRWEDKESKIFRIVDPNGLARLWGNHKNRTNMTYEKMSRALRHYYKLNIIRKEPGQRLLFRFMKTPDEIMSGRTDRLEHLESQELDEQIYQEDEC
CRX, sequence (O43186 whole entry): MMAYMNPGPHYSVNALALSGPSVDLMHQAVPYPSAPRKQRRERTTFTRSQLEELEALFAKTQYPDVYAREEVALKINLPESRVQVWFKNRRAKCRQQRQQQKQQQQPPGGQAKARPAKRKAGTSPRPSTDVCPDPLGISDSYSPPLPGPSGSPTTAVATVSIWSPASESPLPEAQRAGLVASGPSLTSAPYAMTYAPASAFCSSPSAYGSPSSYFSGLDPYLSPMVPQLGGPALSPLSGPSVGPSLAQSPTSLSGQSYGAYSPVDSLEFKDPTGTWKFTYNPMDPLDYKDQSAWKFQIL

## TCTGTA
FEV
  binding signal: 1.24 fold enrichment (6-mer frequency, TF over GST control)
ETV5
  binding signal: 1.19 fold enrichment (6-mer frequency, TF over GST control)
HSF1
  binding signal: 1.31 fold enrichment (6-mer frequency, TF over GST control)
SPIC
  binding signal: 1.39 fold enrichment (6-mer frequency, TF over GST control)
ELF4
  binding signal: 1.18 fold enrichment (6-mer frequency, TF over GST control)
ELK4
  binding signal: 1.3 fold enrichment (6-mer frequency, TF over GST control)
ETV2
  binding signal: 1.28 fold enrichment (6-mer frequency, TF over GST control)
CRX
  binding signal: 1.34 fold enrichment (6-mer frequency, TF over GST control)
ETV1
  binding signal: 1.28 fold enrichment (6-mer frequency, TF over GST control)
ERF
  binding signal: 1.16 fold enrichment (6-mer frequency, TF over GST control)
ETV3L
  binding signal: 1.24 fold enrichment (6-mer frequency, TF over GST control)
ETS2
  binding signal: 1.27 fold enrichment (6-mer frequency, TF over GST control)
SPDEF
  binding signal: 1.26 fold enrichment (6-mer frequency, TF over GST control)
ETV7
  binding signal: 1.03 fold enrichment (6-mer frequency, TF over GST control)
ELF5
  binding signal: 1.17 fold enrichment (6-mer frequency, TF over GST control)
ETV3
  binding signal: 1.25 fold enrichment (6-mer frequency, TF over GST control)
ETV6
  binding signal: 1.18 fold enrichment (6-mer frequency, TF over GST control)
